About 79,000 compounds went through this panel and 15% of them were active in at least one assay; those are over-represented in the sample as a whole. Unmarked numbers belong to inactive results. The source made the active and inactive calls. Cut-off read from the data, not from the text of the source: active = growth inhibition above about 70%; inactive = the rest.
Key:
[1] = NCI Yeast Anticancer Drug Screen. Data for the rad50 strain (AID 155);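 note: 0% = growth of vehicle-only cultures of the same strain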; settings: S. cerevisiae rad50 strain growth inhibition, stronger effect = higher value
How it was run: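 Genetically altered yeast (DNA repair pathway); compound treatment; growth inhibition vs vehicle ctrl.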

[2] = NCI Yeast Anticancer Drug Screen. Data for the mec2-1 strain (AID 157); settings: S. cerevisiae mec2-1 strain, stronger effect = higher value
How it was run: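 Mutant yeast (mec2-1) grown with compound; growth inhibition relative to vehicle control reported.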

[3] = NCI Yeast Anticancer Drug Screen. Data for the sgs1 mgt1 strain (AID 161);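 note: 0% = growth of cultures given vehicle only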; settings: S. cerevisiae sgs1 mgt1 strain, stronger effect = higher value
How it was run: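 This yeast growth screen uses a strain with defined DNA-repair lesions; compound-treated growth is compared with vehicle-treated growth.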

[4] = NCI Yeast Anticancer Drug Screen. Data for the cln2 rad14 strain (AID 165);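 note: 0% = growth equal to vehicle treated cultures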; settings: S. cerevisiae cln2 rad14 strain, stronger effect = higher value
How it was run: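 Readout is yeast growth inhibition versus vehicle-treated controls, using a strain with cln2 and rad14 alterations exposed to compound.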

[5] = NCI Yeast Anticancer Drug Screen. Data for the bub3 strain (AID 167); settings: S. cerevisiae bub3 mutant strain, stronger effect = higher value
How it was run: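 Yeast carrying a defined mutation is treated with each compound, and growth is compared with that of vehicle-exposed cells to give inhibition.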

[6] = NCI Yeast Anticancer Drug Screen. Data for the mlh1 rad18 strain (AID 175); settings: S. cerevisiae mlh1 rad18 strain growth inhibition, stronger effect = higher value
How it was run: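 Genetically defined yeast (DNA repair-deficient) exposed to compounds; growth inhibition determined relative to vehicle.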

[7] = at 5.0 µM (retest, dose inferred, filed as 0.5)
[8] = at 50.0 µM (retest, dose inferred, filed as 5.0)

SMILES	growth inhibition [1, 7]	growth inhibition [1, 8]	growth inhibition ([1]; at 50.0 µM)	growth inhibition [2, 7]	growth inhibition [2, 8]	growth inhibition ([2]; at 50.0 µM)	growth inhibition [3, 7]	growth inhibition [3, 8]	growth inhibition ([3]; at 50.0 µM)	growth inhibition [4, 7]	growth inhibition [4, 8]	growth inhibition ([4]; at 50.0 µM)	growth inhibition [5, 7]	growth inhibition [5, 8]	growth inhibition ([5]; at 50.0 µM)	growth inhibition [6, 7]	growth inhibition [6, 8]	growth inhibition ([6]; at 50.0 µM)
O=S1Nc2ccccc2S1 (stereo not given)	0%	18%	58%	-1%	33%	85.2% (active)	2%	42%	99.2% (active)	-8%	37%	97% (active)	-1%	77% (active)	98.7% (active)	-1%	41%	96.2% (active)
CCCCN(CCO)CC(O)Cn1cnc2c(N)ncnc21 (stereo not given) (tested in a mixture with another compound)	-12%	-5%	21.9%	-12%	-8%	-5.45%	-18%	0%	-3.9%	-18%	-7%	18.7%	1%	-8%	3.2%	3%	-4%	25.9%
Cc1cc(NCCCCCCNc2cc(C)nc3cc(N(C)C)ccc23)c2ccc(N(C)C)cc2n1	11%	90% (active)	68.5%	0%	96% (active)	85.2% (active)	9%	95% (active)	26.7%	8%	79% (active)	13%	-7%	96% (active)	1.15%	7%	92% (active)	7.45%
O=[N+]([O-])c1ccccc1NC1CCN(CCCC2(c3ccc(F)cc3)OCCO2)CC1	11%	96% (active)	99% (active)	7%	94% (active)	98% (active)	16%	99% (active)	98.6% (active)	9%	94% (active)	93.3% (active)	10%	97% (active)	41.4%	11%	94% (active)	98.7% (active)
CN(O)C(=S)c1ccccc1	50%	87% (active)	91.7% (active)	43%	73% (active)	93.3% (active)	55%	99% (active)	92.5% (active)	41%	99% (active)	89.6% (active)	95% (active)	99% (active)	91.8% (active)	36%	67%	86.7% (active)
Cc1ccc(C)c(N2C/C(=N\NC(=O)CC#N)C(c3nc4ccccc4s3)C(=O)C2=O)c1 (stereo not given)	0%	1%	7.9%	0%	2%	-0.3%	-3%	-3%	-5.2%	-3%	-1%	12.6%	33%	19%	-0.3%	1%	1%	20.9%
COc1ccc(NC(=S)N/N=C/c2cccc(C)n2)cc1	8%	98% (active)	67.4%	0%	94% (active)	82.5% (active)	13%	90% (active)	86.5% (active)	23%	88% (active)	83.3% (active)	-22%	85% (active)	85.9% (active)	10%	95% (active)	89.4% (active)
S=c1sc2nc(Cl)nc(Cl)c2s1	99% (active)	99% (active)	87.1% (active)	100% (active)	99% (active)	88.3% (active)	100% (active)	99% (active)	89.5% (active)	97% (active)	99% (active)	89.5% (active)	100% (active)	100% (active)	87.4% (active)	99% (active)	98% (active)	89.3% (active)
[Fe+2].c1cc[cH-]c1.c1ccc(-c2ccc[cH-]2)cc1	-4%	29%	7.6%	-2%	32%	23.3%	-6%	47%	-9.4%	1%	16%	16.9%	0%	41%	74.7% (active)	1%	24%	19%
OC1CCN(c2c3ccccc3nc3ccccc23)CC1	21%	85% (active)	12.2%	7%	67%	11.4%	32%	94% (active)	2.65%	24%	23%	37.4%	1%	19%	5.55%	8%	81% (active)	15%
CCCC(=O)N(C(=O)CCC)C1=C(Cl)C(=O)c2ccccc2C1=O	55%	64%	29.9%	95% (active)	95% (active)	83.1% (active)	56%	72% (active)	75.1% (active)	33%	65%	74.2% (active)	91% (active)	98% (active)	87.4% (active)	48%	64%	86.6% (active)
Cc1ccc(S(=O)(=O)OC(C=O)C(O)C(O)COC(c2ccccc2)(c2ccccc2)c2ccccc2)cc1 (stereo not given)	98% (active)	98% (active)	87.8% (active)	98% (active)	98% (active)	84.5% (active)	95% (active)	95% (active)	86.4% (active)	99% (active)	99% (active)	84.8% (active)	98% (active)	98% (active)	88.5% (active)	99% (active)	99% (active)	85.2% (active)
Nc1ncc(C(=O)c2ccccc2)cc1[N+](=O)[O-]	-142%	-110%	-5.7%	-44%	-37%	21.8%	-61%	-45%	-5.95%	-56%	-22%	38.9%	-76%	-58%	-2.9%	-138%	-87%	-0.8%
CCCCCCCCCCCC(=O)Oc1c(Cl)c(Cl)c(C#N)c(Cl)c1Cl	5%	0%	70.7% (active)	2%	3%	23.4%	5%	7%	60.9%	12%	-1%	48.6%	1%	-1%	8.7%	5%	13%	86.7% (active)
CC(=O)c1cccc(NC(=O)C(=O)NNc2n[nH]c(=S)n2N)c1	16%	95% (active)	89.4% (active)	-20%	94% (active)	94.1% (active)	6%	90% (active)	92.9% (active)	19%	77% (active)	92.4% (active)	-19%	95% (active)	92.8% (active)	19%	94% (active)	91.1% (active)
c1ccc(CCC2=Nc3ccccc3CO2)cc1	-160%	-155%	7.75%	-48%	-56%	-6.5%	-64%	-63%	12.2%	-67%	-87%	13.3%	-68%	-69%	-18.7%	-126%	-124%	-8.4%
C=C(Br)CN1CCC2(c3ccccc3)C(O)C([Se]c3ccccc3)CCC12 (stereo not given)	85% (active)	85% (active)	83.1% (active)	78% (active)	78% (active)	84% (active)	81% (active)	81% (active)	78% (active)	80% (active)	80% (active)	83.3% (active)	84% (active)	84% (active)	84.8% (active)	89% (active)	89% (active)	82.8% (active)
C/C(=N\NC(=S)Nc1ccc(N(C)C)cc1)c1ccccn1	-1%	23%	72.2% (active)	-4%	68%	97.5% (active)	-2%	74% (active)	79.7% (active)	1%	72% (active)	31.8%	-1%	35%	46.3%	-7%	78% (active)	82.3% (active)
Cc1nc(N)sc1N=Nc1cc(Cl)c([N+](=O)[O-])cc1Cl	-4%	26%	38%	-7%	33%	39.5%	4%	77% (active)	70.2% (active)	4%	2%	35.1%	4%	7%	47.5%	11%	78% (active)	78.1% (active)
CC1CCC(NCCOC(=O)c2ccc([N+](=O)[O-])cc2)CC1 (stereo not given)	2%	23%	70.8% (active)	1%	18%	-2.9%	1%	24%	54.5%	-75%	41%	31.9%	-8%	-71%	17.6%	-3%	6%	42.9%

— PubChem BioAssay (NCI)
